High-throughput results: PubChem BioAssay, National Center for Advancing Translational Sciences (NCATS)
KDM5B inh = KDM5B demethylase inhibition | Q9UGL1 | KDM5B demethylase, FDH-coupled NADH fluorescence (FDH is formaldehyde dehydrogenase) | Potency, µM (highest dose often 57.7 µM), hits mostly inhibitors | 220,000 compounds, 2.6% hits; active = well fitted inhibition curve with a large enough effect; also: 0% is about no effect; nearly all actives have a fitted effect of over 70% in size
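Inhibition is measured as reduced NADH fluorescence generation from FDH coupling to formaldehyde release. Truncated KDM5BΔAP at 200 nM final acts on H3K4me3 peptide (12.5 µM in substrate mix) in pH 7.5 HEPES buffer with Tween-20, 30 min, room temperature.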
An asterisk follows results filed as active; i = inactive; [ ] = dose if it differs, or a comment. This excerpt belongs to a sample that is enriched for hits. Potency is read from the fitted curve at half-maximal effect.

SMILES	KDM5B inh
Oc1ccc(CNCc2ccco2)cc1	i
O=Cc1ccc(-c2ccc(C(=O)O)cn2)cc1	22.4µM*
O=c1oc2ccc(Br)cc2cc1S(=O)(=O)N1CCc2ccccc2C1	i
CC(C)Oc1ccc(C(=O)N2[C@@H]3CC[C@H]2CC(NC(=O)c2ccncc2)C3)cc1 (stereo not given in full)	i
COc1ccccc1CC(=O)N1CCCc2ncc(C(=O)NCc3cccc(Cl)c3)cc21	i
CN1C[C@@H](NC(=O)Nc2ccccc2)C[C@H]1c1nc(-c2ccccc2)no1	35.5µM*
CCc1noc(-c2cccn3c(CNC(=O)c4cccc(C)c4)nnc23)n1	28.2µM*
O=C(c1ccc2c(c1)N(Cc1ccccc1F)C(=O)c1ccccc1S2(=O)=O)N1CCc2ccccc21	i
Cc1[nH]c2ccc(C(=O)N3CCC4(CCCN(C)C4=O)C3)cc2c1C (stereo not given)	i
CCC(C)NC(=O)c1nn(-c2ccc(C)cc2)c(=O)n(C)c1=O (stereo not given)	i
CN1[C@@H](CCC(=O)NCc2ccco2)CNC(=O)[C@H]2NCC[C@H]21	i
O=C(NCC1CCN(c2cc(-c3ccc(F)cc3)[nH]n2)CC1)c1ccc[nH]c1=O	i
Cc1ccc2c(C(=O)N3CCCCCC3)cc(NC(=O)C3CCC3)cc2n1	31.6µM*
COc1cccc(CC(=O)NCc2cc(N3CCOCC3)ncn2)c1	i
COc1ccc(C(=O)N2CCN(c3ccc(NC(=O)c4cccs4)cc3)CC2)cc1	i
COc1ccc(CN(C(=O)c2ccco2)c2ccc(CC(=O)NC(C)C)cc2)cc1	i
CCNC(=O)N1CCCC(Cc2noc(-c3ccccn3)n2)C1 (stereo not given)	i
O=C(NCCc1cccnc1)c1cccc(F)c1	i
C/C(=N\NC(=O)CCC(=O)N/N=C(\C)c1ccc(C)o1)c1ccc(C)o1	i
Fc1ccc(CNc2cc3c(cn2)CN(Cc2ccncc2)CCN3)cc1	i
CC(=O)Nc1cccc(-c2cc3c(ccn3Cc3ccncc3)c(N3CCOCC3)n2)c1	28.2µM*
COc1ccccc1-c1cc2c(ccn2C)c(C(=O)NCCN2CCNC2=O)n1	i
COc1cccc(N2CCN(C(=O)C3CCCN(Cc4cccnc4)CCC(=O)NCC3)CC2)c1 (stereo not given)	i
CN(Cc1ccc2c(c1)CCO2)C1CCc2nn(CC3CC3)c(=O)n2CC1 (stereo not given)	i
Cc1noc(C)c1S(=O)(=O)N1CCCCCCn2c(nnc2-c2ccc(F)cc2)CC1	i
SMILES	KDM5B inh
CC(C)(C)OC(=O)N1CCC(c2c(C(=O)N3CCc4ccccc4C3)cnn2-c2ccc(Cl)cc2)CC1	i
Cc1cc(C)c(CNC(=O)c2nc(-c3ccccc3C)cc3c2ccn3C(C)C)c(=O)[nH]1	i
Cc1ccc(C(=O)N[C@H]2C[C@@H](c3nc(-c4ccc5c(c4)OCO5)no3)N(C)C2)cc1	i
CN(C)[C@@H]1CN(C(=O)c2cccc(C(F)(F)F)c2)C[C@H]1CO	i
CN(C)S(=O)(=O)N1CCCC(c2nc(-c3cccnc3)no2)CCNC(=O)CC1 (stereo not given)	i
COc1ccc(Cl)cc1CN(C)C(=O)c1ccc(C2CCCNC2)cc1 (stereo not given)	i
CCc1nc2c(c(-c3ccc(OC)cc3)n1)CN(C(=O)c1ccc(OC)cc1)CC2	i
CCn1cc(S(=O)(=O)NCC2COc3ccccc3C2)c(C)n1 (stereo not given)	i
Cc1cc(=O)n(CC(=O)Nc2ccc(N(C)C)cc2)c(-c2ccc(F)cc2)n1	i
Cc1noc2c(-c3cccnc3NCc3cnccn3)cc(-c3ccccc3)nc12	31.6µM*
COc1ccc(-c2nc(-c3c(C)noc3C)cc3cc(CN(C)C)oc23)cn1	31.6µM*
O=C(NCCc1noc(-c2cccnc2)n1)NC1CCCCC1	i
COc1ccc(NC(=O)Nc2cccc(-c3ccc(N4CCOCC4)nn3)c2)cc1Cl	i
CN1CCC(NC(=O)c2cc(-c3ccccc3Cl)nc3ccccc23)CC1	i
Cn1c(=O)c2nc(SCc3cccc4ccccc34)n(C)c2n(C)c1=O	i
COc1ccc(NC(=O)N2CCc3c(c4ccccc4n3C)C2)cc1	25.1µM*
NC(=O)c1noc2c1CN(c1cc(-c3ccccc3)nc3ccnn13)CC2	25.1µM*
CC(C)NC(=O)c1cc(-c2ccccc2F)cc2c1OCCN2Cc1cccnc1	22.4µM*
O=C(C1CCOCC1)N1CCc2nc(OCC3CC3)ccc2C1	i
COC(=O)c1sccc1S(=O)(=O)Nc1ccc(SC(F)F)cc1	i
CC1(COc2ccccc2)COc2ccc(C(=O)N3CCOCC3)cc2N1 (stereo not given)	i
COc1cc(OC)c2c(C)c(CC(=O)NCCc3ccc(F)cc3)c(=O)oc2c1	i
Cc1ccccc1C(=O)N1CCC(C(=O)Nc2ccc(C)c(S(=O)(=O)N3CCCCC3)c2)CC1	i
Cc1cnc(CCNC(=O)Cc2ccncc2)n1CC1CC1	i
COc1ccc(NC(=O)c2c(NC(=O)COc3ccc(Cl)cc3)sc3c2CCCCC3)cc1	i
SMILES	KDM5B inh
CCCC(=O)NC1CCN(c2cnn(Cc3ccccc3)c(=O)c2)CC1	i
COc1ccccc1N1CCN([C@@H]2[C@H](O)[C@H](CO)O[C@@H]2CNS(C)(=O)=O)CC1	i
CCn1c(SCc2nnc(-c3ccccc3Br)o2)nnc1N1CCOCC1	i
O=C(Cn1nc2c(cc1=O)CCCC2)N1CCCC1	i
Cc1ccccc1CN1CCC(n2nccc2NC(=O)c2cccnc2)CC1	i
O=C(c1ccoc1)N1CCCCC1c1nc(CCOCC2CC2)no1 (stereo not given)	i
Cc1nn(CC(=O)Nc2ccccc2F)c(=O)c2c(C)n(-c3ccc(Cl)cc3)nc12	i
CCCc1nc2nc(C)cc(Nc3ccccc3)n2n1	i
Cn1nc2n(c1=O)CCN(S(=O)(=O)c1ccc3c(c1)OCCO3)CC2	i
CN(Cc1cccc2[nH]ccc12)C1CCc2nn(CC3CC3)c(=O)n2CC1 (stereo not given)	25.1µM*
Cc1cccc(NC(=O)Cn2ccn3nc4c(c3c2=O)CCCC4)c1C	28.2µM*
COc1ccc(CNC(=O)c2cc(C)nc3c2c(C)nn3-c2cccc(Cl)c2C)cc1	i
CC(C)NC(=O)c1ccc(-n2c(-c3ccccc3)cc3c2CCCCC3)cc1	i
CC(=O)Nc1ccc(OCC(=O)N2CCc3ccccc3C2)nc1	i
COc1ccccc1NC(=O)Nc1nc(CC(=O)NCC2CCCCC2)cs1	i
